Data on 49 compounds can be found in ChEMBL document CHEMBL4808148, “HDAC6 screening dataset using tau-based substrate in an enzymatic assay yields selective inhibitors and activators” (2021).

The whole screen tested about 5,600 compounds, of which about 390 (7%) showed an effect of 50% or more. For the sample, strong results were picked, then their nearest neighbours and some compounds at random.

In test [1] the target is Protein deacetylase HDAC6 (Homo sapiens) (UniProt Q9UBN7). As to conditions: at 10 µM.
Test [2] addresses T1, Protein deacetylase HDAC6 (Homo sapiens) (UniProt Q9UBN7).
T1 sequence (whole entry): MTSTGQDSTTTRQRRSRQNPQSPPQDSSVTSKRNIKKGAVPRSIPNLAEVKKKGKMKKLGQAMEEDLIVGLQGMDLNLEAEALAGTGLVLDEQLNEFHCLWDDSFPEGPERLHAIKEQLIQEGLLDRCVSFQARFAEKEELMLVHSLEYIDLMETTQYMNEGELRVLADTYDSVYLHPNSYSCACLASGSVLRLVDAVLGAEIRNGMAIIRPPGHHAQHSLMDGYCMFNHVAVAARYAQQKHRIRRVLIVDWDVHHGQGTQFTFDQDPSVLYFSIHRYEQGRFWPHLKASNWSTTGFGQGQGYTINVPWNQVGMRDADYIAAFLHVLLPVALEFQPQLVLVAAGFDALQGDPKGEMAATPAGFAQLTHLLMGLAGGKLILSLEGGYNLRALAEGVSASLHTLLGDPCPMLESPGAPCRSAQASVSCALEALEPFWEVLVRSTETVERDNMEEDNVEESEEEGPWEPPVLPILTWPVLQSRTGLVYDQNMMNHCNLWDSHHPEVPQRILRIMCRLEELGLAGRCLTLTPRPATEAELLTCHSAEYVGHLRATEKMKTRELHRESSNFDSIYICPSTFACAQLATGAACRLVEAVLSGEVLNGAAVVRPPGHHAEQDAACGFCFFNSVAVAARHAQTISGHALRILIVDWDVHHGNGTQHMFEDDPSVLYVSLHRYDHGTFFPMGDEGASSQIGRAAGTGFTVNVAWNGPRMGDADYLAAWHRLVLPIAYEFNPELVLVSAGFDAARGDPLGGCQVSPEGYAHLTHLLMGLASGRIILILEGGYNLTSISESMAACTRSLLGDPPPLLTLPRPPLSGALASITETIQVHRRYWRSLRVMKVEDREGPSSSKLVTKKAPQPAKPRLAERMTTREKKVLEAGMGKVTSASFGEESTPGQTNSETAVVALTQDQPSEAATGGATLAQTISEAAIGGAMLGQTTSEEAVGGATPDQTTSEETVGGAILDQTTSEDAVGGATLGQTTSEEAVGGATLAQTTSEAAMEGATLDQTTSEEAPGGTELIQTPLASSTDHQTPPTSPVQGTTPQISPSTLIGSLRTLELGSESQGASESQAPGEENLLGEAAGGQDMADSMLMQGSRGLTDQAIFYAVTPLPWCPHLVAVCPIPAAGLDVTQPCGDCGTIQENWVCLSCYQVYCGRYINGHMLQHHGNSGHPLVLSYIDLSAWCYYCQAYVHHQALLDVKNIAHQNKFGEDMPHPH
As to conditions: at 10 µM. This is another data set of the same source.

Turning to GADOTERIDOL, CHEMBL1200593, in test [1], the inhibition is -7.04%.
For the compound PHENYLMERCURIC ACETATE, CHEMBL1333953, in test [1], the inhibition is 113%.
As to VANADATE ION, CHEMBL1163564, in test [1], the inhibition was 8.48%.
In the case of `C[C@H](Oc1cc(-c2cnn(C3CCNCC3)c2)cnc1N)c1c(Cl)ccc(F)c1Cl`, the inhibition in test [2] stood at -7.32%.
On the same count and under the same terms, the result for `C[C@@H]1CN(CCCn2c3ccccc3c3ccccc32)C[C@H](C)N1` reads 1.8%.
Regarding `CCCc1ccc(C(=O)O)cc1`, the inhibition in test [2] amounted to 29.1%.
For the compound `Cc1cc(OCc2nc(-c3ccccc3Cl)cs2)ccc1OCC(=O)O`, the inhibition in test [2] was 33.8%.
On the same count and under the same terms, next, `Cn1c(C#N)ccc1-c1ccc2c(c1)C(C)(C)OC(=S)N2`: 12.5%.
Regarding `O=C(Nc1cnc(Cl)nc1)c1ccc(F)c(F)c1`, the inhibition in test [2] is 8.67%.
Take `CO/N=C(\C(=O)N[C@@H]1C(=O)N2C(C(=O)O)=C(CSC(=O)c3ccco3)CS[C@H]12)c1csc(N)n1`: the inhibition in test [2] was determined as 22.4%.
As for `CCOC(=O)Nc1nc2ccccc2[nH]1`, in test [2], the inhibition is 34.2%.
For `Cc1cc2c(F)c(Oc3ncnn4cc(OC[C@@H](C)OC(=O)[C@H](C)N)c(C)c34)ccc2[nH]1`, in test [2], the inhibition was found to be 48.1%.
Regarding `COC(=O)[C@H](Cc1ccc([N+](=O)[O-])cc1)NC(=O)c1cccc2ccccc12`, the inhibition in test [2] was 10.5%.
For the compound MERBROMIN, CHEMBL3833381, in test [1], the inhibition came out at 65.3%.
As to `CN(C)c1cccc(Oc2cnc(Nc3cccc(O)c3)nc2)c1`, the inhibition in test [2] is 30.8%.
As for `COc1cc(NC(=O)c2cccc(-n3cc(NC(=O)Nc4cccc(C)c4)cn3)c2)cc(OC)c1OC`, the inhibition in test [2] is 0.29%.
With `CN1CCN(Cc2ccc(Nc3ncc(Cl)c(Nc4ccccc4S(=O)(=O)N(C)C)n3)cc2)CC1`, the inhibition in test [2] came to 5.09%.
As to `CN(C)C(=O)CCSC(SCCC(=O)O)c1cccc(/C=C/c2ccc3ccc(Cl)cc3n2)c1` (centres undefined), the inhibition in test [2] is 10.8%.
As for `COc1cc(/C=C/C(N)=O)cc(OC)c1OC`, the inhibition in test [2] was found to be 13.3%.
For `COc1cc(OCc2cccc(-c3ccccc3)c2C)cc(OC)c1CN1CCCC[C@H]1C(=O)O`, the inhibition in test [2] was found to be 64.2%.
On the same count and under the same terms, next, `CC(CN(C)C)CN1c2ccccc2Sc2ccc(C#N)cc21` (centres undefined): 7.25%; `CCOC(=O)[C@@](C)(N)Cc1ccc(O)c(O)c1`: 35%; `CC(OC(=O)NCC1(CC(=O)O)CCCCC1)OC(=O)C(C)C` (centres undefined): 3.02%.
For `CN(CCOP(=O)(O)O)C(=N)N`, the inhibition in test [2] was 20.7%.
Turning to `COc1cc(-c2ccc(/N=N/c3ccc4c(S(=O)(=O)O)cc(S(=O)(=O)O)c(N)c4c3O)c(OC)c2)ccc1/N=N/c1ccc2c(S(=O)(=O)O)cc(S(=O)(=O)O)c(N)c2c1O`, in test [2], the inhibition was 69.8%.
As for `NC(=O)OCCCc1ccccc1`, the inhibition in test [2] was 15.1%.
On the same count and under the same terms, the result for `Cc1nc2ccc(-n3ncc(C(=O)c4cc5ccccc5[nH]4)c3N)cc2[nH]1` reads 100%.
For `COC1(C[S+]([O-])c2ccccc2)CCN(CCc2c[nH]c3ccc(F)cc23)CC1` (centres undefined), the inhibition in test [2] was determined as 4.5%.
Same read-out and setting: the result for `CCCSc1ccc2[nH]c(NC(=O)OC)nc2c1` reads 58.8%; that for `COc1cc(O)cc([C@@H]2CC(=O)c3c(O)cc(O[C@@H]4O[C@H](CO)[C@@H](O)[C@H](O)[C@H]4O[C@@H]4O[C@@H](C)[C@H](O)[C@@H](O)[C@H]4O)cc3O2)c1`, 5.67%; that for `c1ccc2c(c1)Nc1ccccc1S2`, 74.6%.
As for `CCc1c2c(nc3ccc(OC(=O)N4CCC(N5CCCCC5)CC4)cc13)-c1cc3c(c(=O)n1C2)COC(=O)[C@]3(O)CC`, the inhibition in test [2] amounted to -2.26%.
Consider `CCC(CC)C(c1ccc(Nc2nc3ccccc3s2)cc1)n1cncn1` (centres undefined), for which the inhibition in test [2] was 11.9%.
As for `CC(C)C(=O)SCCCCC[C@H](NC(=O)OC(C)(C)C)C(=O)NC12CC3CC(CC(C3)C1)C2`, the inhibition in test [2] came to 52%.
For the compound `CCc1c(C(=O)C(N)=O)c2c(OCC(=O)O)cccc2n1Cc1ccccc1`, the inhibition in test [2] amounted to 20%.
For the compound `COc1ccc2nc3c(c(N)c2c1)CCCC3`, the inhibition in test [2] came to 14.7%.
On to `c1cc(Nc2cc(C3CC3)n[nH]2)nc(Nc2ccc3[nH]cnc3c2)n1`, for which, in test [2], the inhibition came out at 77.3%.
Same read-out and setting: the result for `CC(=O)O[C@@H]1CC[C@@]2(C)[C@@H](CC[C@]3(C)[C@@H]2C(=O)C=C2[C@@H]4[C@@H](C)[C@H](C)CC[C@]4(C)CC[C@]23C)[C@@]1(C)C(=O)O` reads -8.47%; that for `Oc1ccccc1`, 7.92%.
As for `CCN(CC)CCOc1ccccc1C(=O)CCc1ccccc1`, the inhibition in test [2] amounted to 2.33%.
Regarding `CCCCc1ccc(C(N)=O)nc1`, the inhibition in test [2] was determined as 32.3%.
Regarding `Cc1cc2sc(NC(=O)Cc3ccccc3)nc2cc1Cl`, in test [2], the inhibition was found to be 19.7%.
In the case of `Cc1cccc2c1CC[C@H](CN1CCC(c3c(Cl)cccc3Cl)CC1)C[C@@H]2O`, the inhibition in test [2] amounted to -4.44%.
On the same count and under the same terms, the result for `CCCC(CCC)C(=O)NCc1ccc2c(cnn2-c2ccccc2OC)c1` reads -9.99%; that for `O=c1[nH]c2ccccc2c(=O)n1CCCN1CCN(c2ccccc2)CC1`, 8.65%; that for `CC1(C)[C@H]2CC[C@@]1(C)[C@H](O)[C@@H]2O` (racemic), 31.2%.
As for `CC(C(=O)O)c1ccc2c(c1)Cc1ccccc1-2` (centres undefined), in test [2], the inhibition was found to be 63.7%.
On to `CNc1ccc([N+](=O)[O-])cc1-n1cnc(-c2ccc(C(F)(F)F)cc2)c1`, for which the inhibition in test [2] was -2.07%.
As to `COc1ccc(C(=O)Nc2c(Cl)cncc2Cl)cc1OC1CCCC1`, in test [2], the inhibition is 8.11%.
